The whole screen tested about 360,000 compounds, of which about 9,100 (2.5%) were called active. Not shown: some 4% with an inconclusive outcome. Shown is part of a subset that was picked to be rich in actives. Values without a mark were called inactive. No stated cut-off is given here; in the data, active means max response below about -50%; inconclusive means no clear call, values can overlap the other calls; inactive means above that.
On the % scale 0 is the no-effect control and ±100 the full control effect.

D(3) dopamine receptor (Homo sapiens), sequence (P35462 whole entry, looked up): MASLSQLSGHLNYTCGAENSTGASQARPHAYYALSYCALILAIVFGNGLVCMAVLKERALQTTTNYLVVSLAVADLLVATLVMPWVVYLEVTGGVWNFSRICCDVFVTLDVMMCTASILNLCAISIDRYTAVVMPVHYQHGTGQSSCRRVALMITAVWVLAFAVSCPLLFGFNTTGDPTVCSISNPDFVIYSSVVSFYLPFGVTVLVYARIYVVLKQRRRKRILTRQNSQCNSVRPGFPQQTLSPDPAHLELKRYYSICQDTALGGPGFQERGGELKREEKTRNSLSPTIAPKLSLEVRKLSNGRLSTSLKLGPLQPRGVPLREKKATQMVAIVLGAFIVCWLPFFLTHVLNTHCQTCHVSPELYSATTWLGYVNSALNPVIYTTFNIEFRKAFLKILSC

In this experiment the target is D(3) dopamine receptor (Homo sapiens) (UniProt P35462). As to the kind of experiment: qHTS of D3 Dopamine Receptor Antagonist: qHTS. The following applies: D3R cells, DiscoveRx beta-arrestin luminescence, antagonist mode; hits give low values. In outline:
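Cells plated overnight at 1500 cells/well, then exposed to library compounds with dopamine controls for 90 minutes at 37 degrees C. DiscoveRx reagent added for 30–60 minutes at room temperature; luminescence read, quantitative HTS format.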
Consider `CC(NC(=S)Nc1ccccc1)C1COc2ccccc2O1` (stereo not given), for which the max response, negative = inhibition was 1.63%.
To `CCOC(=O)C(=Cc1ccccc1)C(=O)c1ccccc1` belongs -59.2% (active).
With `COc1ccc(CN2C(=O)C(CC(=O)NCc3cccc4ccccc34)CC(C(=O)N3CCOCC3)=C2C)cc1` (stereo not given), the max response, negative = inhibition was -2.29%.
For the molecule `S=c1[nH]nc2c3c4c(sc3ncn12)CCCC4`, the max response, negative = inhibition was -92.7% (active).
In the case of `CCCC/C=C/c1cccc2nncn12`, the max response, negative = inhibition was 11.2%.
To `COc1cc(C=NC2CCCCC2)ccc1O` belongs 22%; to `COc1ccc(-c2cc(NC=O)c3ncc(-c4cccc(C(=O)N(C)C)c4)n3c2)c(OC)c1`, -2.96%; to `COc1ccc(-c2nc(CS(=O)CC(=O)NCc3ccccc3)c(C)o2)cc1OC` (stereo not given), -17%.
To `Cc1ccccc1CN1C(=O)CSCC1(C)C(=O)Nc1c(C)cccc1C` (stereo not given) belongs 4.29%; to `COc1ccc(NC(=O)c2sccc2SCC#N)cc1`, -82.3% (active); to `Cc1ccc(NC(=O)CCC(=O)N/N=C/c2ccco2)c(C)c1`, 16.8%.
With `O=C(NCCc1ccccc1)/C(=C\c1ccc([N+](=O)[O-])cc1)NC(=O)c1ccccc1`, the max response, negative = inhibition is 9%.
`O=C(c1cc2ccccc2o1)N1CCN(S(=O)(=O)c2ccc(Cl)s2)CC1`: the max response, negative = inhibition was -0.155%.
To `CC(Nc1nc(N2CCCC2)nc2ccccc12)c1ccccc1` (stereo not given) belongs -74.8% (active); to `COc1ccc(-c2cc(NC(C)=O)c3ncc(-c4cc(OC)c(OC)c(OC)c4)n3c2)cn1`, 30.1%.
To `O=C(NC(c1ccc(-c2ccccc2)cc1)c1cnccn1)C1CCN(CCOc2ccc(Cl)cc2Cl)CC1` (stereo not given) belongs -24.7%; to `COc1ccc(C(C)C)cc1-c1ccc2nncn2c1`, -20%.
Consider `CCc1nc2c(OCCOc3ccccc3)cccn2c1N(C)C(=O)c1cccs1`, for which the max response, negative = inhibition is -19.8%.
As to `CCc1nc2c(OCc3ccc(F)c(F)c3)cccn2c1N(C)C(=O)c1ccco1`, the max response, negative = inhibition is 15.7%.
With `CC(C)C(c1nnnn1Cc1ccccc1)N1CCC(C(N)=O)CC1` (stereo not given), the max response, negative = inhibition is 14.4%.
As for `Cn1c(C(=O)NCCCN2CCCCC2)cc2sccc21`, the max response, negative = inhibition is -17.4%.
As for `COc1ccc(NS(=O)(=O)c2cccc3nsnc23)cc1Cl`, the max response, negative = inhibition is -6.5%.
Turning to `CC(C)Cc1nc(Nc2ccc(S(=O)(=O)N3CCCC3)cc2)c2nnn(Cc3ccccc3)c2n1`, the max response, negative = inhibition is -27.2%.
To `Cc1cccc(C)c1NC(=O)CN1CCN(c2ccc(F)cc2)CC1` belongs -14.3%.
To `COc1ccc(-n2c(-c3ccc(Cl)cc3)n[nH]c2=S)c(OC)c1` belongs 15.8%; to `Cc1ccc(/C=N\n2c(-c3ccccc3)n[nH]c2=S)s1`, -72.1% (active); to `CC1(Oc2cccc(F)c2)CCN(Cc2ccccc2OC(F)F)C1` (stereo not given), -21.8%.
For `COc1ccc(/C=N/NC(=O)c2ccc3c(c2)OCCO3)c(OC)c1`, the max response, negative = inhibition is -64.3% (active).
Consider `C[C@H]1CN([C@@H](C)CO)C(=O)CCCn2nncc2CO[C@@H]1CN(C)S(=O)(=O)c1cccc(C#N)c1`, for which the max response, negative = inhibition is 12.3%.
To `CC(=O)c1cc2c(cc1NC(=O)Cn1nc(-c3ccc(F)cc3)ccc1=O)OCO2` belongs -11.4%; to `O=C(C(c1ccccc1)c1ccccc1)N1CCN(CC(O)COc2ccccc2)CC1` (stereo not given), -23.3%; to `O=C(O)C1=C(C(=O)O)C2CCC1C2`, -3.55%.
To `O=C(CSc1c2c(nc3ccc(Cl)cc13)CCCC2)NCc1ccco1` belongs -79.5% (active).
Turning to `CC(=O)c1cc(-c2ccccc2)[nH]c1N1CCCC1`, the max response, negative = inhibition was 0%.
On to `C=CS(=O)c1sc(Cl)c(N2CCOCC2)c1[N+](=O)[O-]` (stereo not given), for which the max response, negative = inhibition was -84.2% (active).
Turning to `Brc1ccc2nc(-c3ccccc3)c(Cc3ccccc3)n2c1`, the max response, negative = inhibition is 23.1%.
With `Nc1nc2ncccn2c1-c1ccccc1`, the max response, negative = inhibition was -1.52%.
For the molecule `CCOC(=O)N1C(=O)C[C@](Sc2ccc(C)cc2)(C(=O)OC)[C@H]1c1ccccc1`, the max response, negative = inhibition was 28.6%.
To `Cc1nnc(NC(=O)CCCOc2ccccc2)s1` belongs 14.4%; to `COc1cccc(C(O)c2nc(-c3ccc(C)c(C)c3)cs2)c1` (stereo not given), 0%.
On to `Cc1ccn2cc(C(=O)NC3CCN(Cc4ccccc4)CC3)nc2c1`, for which the max response, negative = inhibition is -65.2% (active).
On to `CC(C)c1ccc(OCC(O)CN2CCN(c3ccccn3)CC2)cc1` (stereo not given), for which the max response, negative = inhibition was -29.5%.
To `O=C(CSc1nc2[nH]ncc2c(=O)[nH]1)Nc1ccc(F)cc1` belongs 2.63%; to `CN(CC(=O)NC1CCN(Cc2ccccc2)CC1)S(=O)(=O)c1ccc(Cl)s1`, -58.6% (active).
To `CN1CCN(CCNC(=O)Nc2ccc([N+](=O)[O-])cc2)CC1` belongs -6.94%.
To `O=C1NC[C@H](Cc2ccc(O)cc2)N(C[C@@H]2CCCN2C[C@H](Cc2ccccc2)N2C[C@H](Cc3ccccc3)N(CC3CCCCC3)C(=O)C2=O)C1=O` belongs 8.41%.
With `CCOc1ccc(NC(=O)N2CC=C(n3c(=O)[nH]c4ccccc43)CC2)cc1`, the max response, negative = inhibition was -51.2% (active).
To `CCc1ccc(OCC(O)CN2CCN(CCO)CC2)cc1` (stereo not given) belongs 18.7%; to `COc1ccc(NC(=O)C2Cc3c(-c4cccc(NC(C)=O)c4)ccnc3O2)cc1OC` (stereo not given), 0%.
To `COc1ccc(CNC(=O)c2ccc(-c3cccnc3)c3ccoc23)cc1OC` belongs 57.4%; to `COc1ccc(S(=O)(=O)NC(C)C)cc1C(=O)NC1CCCCC1`, 11.4%.
Regarding `C[C@H]1NS(=O)(=O)c2cc(Cl)ccc2O[C@@H]1c1ccccc1`, the max response, negative = inhibition was -18.7%.
Turning to `CCCCNC(=O)C[C@@H]1C[C@@]2(C(=O)OCC)CCC=C2N(Cc2ccco2)C1=O`, the max response, negative = inhibition is -17.5%.
For the molecule `O=C1C(Cl)=C(Oc2ccccc2)C(=O)c2ccccc21`, the max response, negative = inhibition is -90.6% (active).
`CC(=O)c1nn(-c2ccccc2)c(=Nc2ccccc2)cc1C`: the max response, negative = inhibition was 18.5%.
With `Cc1cccc(NC(=O)/C=C/c2ccc3c(c2)OCO3)n1`, the max response, negative = inhibition is -14.5%.
Regarding `CCOC(=O)C1(C)CCCN(C(=O)c2cccc(Cl)c2)C1` (stereo not given), the max response, negative = inhibition was -16.8%.
With `OCCN1CCN(C(=S)c2ccc(-c3ccccc3)cc2)CC1`, the max response, negative = inhibition was -6.47%.
In the case of `O=[N+]([O-])c1ccc(N=NNc2ccc([N+](=O)[O-])cc2)cc1`, the max response, negative = inhibition is -50.6% (active).
To `Fc1cccc(Cc2c(-c3cccc(Cl)c3)nc3ccc(Br)cn23)c1` belongs 12.6%.
Take `Cc1ccc(NC(=S)N(Cc2ccco2)C(C)c2cccs2)cc1` (stereo not given): the max response, negative = inhibition was 10.5%.
To `Cc1ccc(-c2nc(CS(=O)CC(=O)NC3CCCC3)c(C)o2)cc1` (stereo not given) belongs 12.9%; to `CC1(C)CCSC(/C=C/c2ccccc2)=N1`, -74.9% (active); to `CC(=NNC(N)=O)C1CC2CCC1CC2` (stereo not given), 16.7%.
With `CCN(CC)C(=O)CC(c1ccc2c(c1)OCO2)c1c(OC)cc(OC)c2c(-c3ccccc3)cc(=O)oc12` (stereo not given), the max response, negative = inhibition is 0.75%.
To `N#CCCN(C(=S)Nc1ccc(Cl)c(Cl)c1)C1CCCCC1` belongs 2.54%; to `C[C@H](CO)N1C[C@H](C)[C@H](CN(C)C(=O)c2ccncc2)OCc2ccccc2-c2c(n(C)c3ccccc23)C1=O`, -9.27%.
To `CN(C)C(CNC(=O)c1cc2ccccc2o1)c1ccccc1` (stereo not given) belongs -82.9% (active); to `Cc1cc(C#N)c(SCC(N)=O)nc1-c1ccc(F)cc1`, 9.54%; to `CCCCC[C@H](C)N1C[C@@H](COCc2ccccc2)Oc2cc(N3CC[C@@H](N(C)C)C3)ccc2S1(=O)=O`, 18.9%.
`COc1ccc(C(=O)N2CCC(C(=O)Nc3cccc(C)c3)CC2)cc1OC`: the max response, negative = inhibition was 9.36%.
To `CCCCc1c(-c2ccc(Cl)cc2)ncn1CCc1ccccc1OC` belongs 71.4%.
To `COc1ccc(-c2ccc(Nc3ccc(S(=O)(=O)N4CCCC4)cc3)nn2)cc1OC` belongs 39.5%; to `Cc1cccc(CN2CCN(C3CN(Cc4cn(Cc5ccccc5F)nn4)S(=O)(=O)C3)CC2)c1` (stereo not given), 6.92%.
To `C[C@H](CO)N1C[C@H](C)[C@@H](CN(C)C(=O)c2cnccn2)Oc2ncc(Br)cc2C1=O` belongs -23.4%; to `C=C(C)C(=O)O[C@H]1C/C(C)=C\C(=O)/C=C(\C)[C@H](O)[C@@H]2OC(=O)C(=C)[C@@H]21`, -61.4% (active).
On to `O=C(c1cc(C(=O)N2CCN(c3ccc(F)cc3)CC2)cc([N+](=O)[O-])c1)N1CCN(c2ccc(F)cc2)CC1`, for which the max response, negative = inhibition was -2.24%.
To `Cc1ccccc1S(=O)(=O)NC(=O)C1(C)CCN1C(=O)C1(c2ccc(Cl)cc2)CC1` (stereo not given) belongs 4.07%; to `Cc1cc(C=O)c(C)n1-c1ccc(NC2CCCCC2)c([N+](=O)[O-])c1`, -55.1% (active); to `COc1ccc(NC(=O)[C@H](NC(=O)[C@@H]2Cc3ccccc3CN2)c2ccccc2)cc1`, -97.8% (active).
To `COc1cccc(-c2cc3nc(NCc4ccccc4OC)n(C)c(=O)c3s2)c1` belongs 23.1%; to `CCC1CCCCN1C(=S)Nc1ccc(C(C)=O)cc1` (stereo not given), 4%.
On to `COc1ccccc1CN1CCCC(N2CCN(c3ccc(F)cc3)CC2)C1` (stereo not given), for which the max response, negative = inhibition was 4.28%.
`Cc1ccc(CCC(=O)Nc2ncc(Cc3cc(Cl)ccc3Cl)s2)o1`: the max response, negative = inhibition is -12.7%.
To `COc1ccc(-c2cc3nc(NCCOc4ccccc4)ccn3n2)cc1` belongs 35.5%.
To `COC(=O)c1sc(NC(=S)NC(=O)c2ccc(C)cc2)nc1C` belongs 2.14%; to `Cc1ccc2cc(/C=N/Nc3ccc(C(=O)O)cc3)c(Cl)nc2c1`, 13.3%.
To `CCN(CC)CCOCCOc1ccc(Cl)c2ccccc12` belongs -29.6%.
As to `CCCCCCCCNS(=O)(=O)CCNC1CCCCC1`, the max response, negative = inhibition was -69.1% (active).
To `Nc1c(C(=O)c2cccs2)sc2nsc(SCCN3CCCCC3)c12` belongs -51.8% (active).

Values taken from PubChem BioAssay AID652054 (National Center for Advancing Translational Sciences (NCATS), 2013).
